In PubChem BioAssay AID488862 (Broad Institute, 2010):
In all, about 340,000 compounds went through this assay and about 1,200 (0.35%) were called active. Rule as the data show it: active = inhibition above about 52%; inactive = the rest. The entries come from a sample that favours actives as a whole.

Test: suppresses PrP 5' UTR mRNA reporter expression (AID 488862); also: 0 = median of the neutral control wells
Conditions: cell-based PrP 5' UTR mRNA reporter, plate reader; active compounds read high; concentration not given here

SMILES | inhibition
COc1cccc(CN(C)C(=O)CC23CC4CC(CC(C4)C2)C3)c1OC | -23.4% (inactive)
CCCCNS(=O)(=O)CCNCc1ccccc1OC | 60.7% (active)
CCOC(=O)c1c(C)n(C)c2ccc(OC)c(NC(=O)CN3CCC4(CC3)OCCO4)c12 | -19% (inactive)
CSc1nc(-c2ccccc2)nc(C(Cl)Cl)n1 | 86.3% (active)
COc1ccc(NS(=O)(=O)c2ccc(N3CCOCC3)c(NC(=O)/C=C/C(=O)O)c2)cc1 | -1.46% (inactive)
COCCNc1cc(-c2ccccc2)nc2cc(-c3cccc(F)c3)nn12 | 59.6% (active)
Cc1ccc(/C=N/NC(=O)COc2ccccc2-c2ccccc2)cc1 | 70% (active)
CC1CCCCN1CCCNc1ccc(C(CC(N)=O)NC(=O)c2ccccc2)cc1[N+](=O)[O-] (stereo not given) | -27.6% (inactive)
CCc1cc2c(N3CCN(c4nnc(CC)s4)CC3)ncnc2s1 | 2.26% (inactive)
COc1ccc(C23NCCN2C(=O)c2ccccc23)cc1 (stereo not given) | -5.86% (inactive)
COc1ccccc1N1CCN(C(=O)c2ccc(Cl)c(S(=O)(=O)N3CCCC3)c2)CC1 | -12.2% (inactive)
COc1ccc(Cl)cc1NC(=O)[C@@H]1CCCN1C(=O)c1cccs1 | -9.55% (inactive)
Cc1ccc(/C=C2/SC(=S)N(CCC(=O)NCCCN3CCOCC3)C2=O)cc1 | -12.2% (inactive)
Cc1cccc(OCC(=O)NCC(=O)N/N=C/c2ccc(N(C)C)cc2)c1 | -13.2% (inactive)
C/C(=N\Nc1nncc2ccccc12)c1ccc(Cl)c([N+](=O)[O-])c1 | -45.7% (inactive)
O=C(NNC(=O)c1ccccc1O)c1ccccc1O | 58.9% (active)
CC1CCCN(C(=O)CN2C(=O)c3ccccc3S2(=O)=O)C1 (stereo not given) | -26.3% (inactive)
CN1CCN(c2ccc([N+](=O)[O-])c(Sc3nc4ccccc4[nH]3)c2)CC1 | -6.9% (inactive)
COc1cccc2c1OCC1COc3c(c(=O)n(C)c(=O)n3C)C21 (stereo not given) | -23.4% (inactive)
Cc1cc(C)c(SCCc2ccncc2)c(C)c1 | -26.1% (inactive)
O=[N+]([O-])c1ccc(NC(=S)N2CCN(c3ccccn3)CC2)cc1 | -31.5% (inactive)
O=C(CSc1ncnc2sccc12)NC1CCS(=O)(=O)C1 (stereo not given) | -11.1% (inactive)
CC(C)CN1CC(C)C(=O)N(c2ccccc2)C1=S (stereo not given) | -12.4% (inactive)
COc1ccc(C(=O)COC(=O)C(O)c2ccccc2)c(OC)c1 (stereo not given) | -34.1% (inactive)
CC(C)(C)c1ccc(OC2=CS(=O)(=O)c3ccccc32)cc1 | -61.3% (inactive)
